Compound activity (PubChem BioAssay)
POLB inh: inhibitors of human DNA polymerase beta | Pol beta primer extension/strand displacement, fluorescence kinetic | Potency, µM (series often up to 114 µM), hits mostly inhibitors | 340,000 tested, 1.3% active | AID 485314
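Curves were derived by four-parameter Hill fits of normalized qHTS data. The kinetic fluorescent primer-extension read was taken at 0 and 10 min after 50 nM substrate, following a 15 min room-temperature preincubation of 10 nM enzyme with compounds.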
POLI inh: blocks human DNA polymerase iota activity; Potency, µM (doses to about 115 µM), actives largely listed as inhibitors; Pol iota fluorescent replication assay, 10 min; Q9UNA4; 390,000 tested, 1% active; AID 588590
Target sequence (Q9UNA4 whole entry, looked up): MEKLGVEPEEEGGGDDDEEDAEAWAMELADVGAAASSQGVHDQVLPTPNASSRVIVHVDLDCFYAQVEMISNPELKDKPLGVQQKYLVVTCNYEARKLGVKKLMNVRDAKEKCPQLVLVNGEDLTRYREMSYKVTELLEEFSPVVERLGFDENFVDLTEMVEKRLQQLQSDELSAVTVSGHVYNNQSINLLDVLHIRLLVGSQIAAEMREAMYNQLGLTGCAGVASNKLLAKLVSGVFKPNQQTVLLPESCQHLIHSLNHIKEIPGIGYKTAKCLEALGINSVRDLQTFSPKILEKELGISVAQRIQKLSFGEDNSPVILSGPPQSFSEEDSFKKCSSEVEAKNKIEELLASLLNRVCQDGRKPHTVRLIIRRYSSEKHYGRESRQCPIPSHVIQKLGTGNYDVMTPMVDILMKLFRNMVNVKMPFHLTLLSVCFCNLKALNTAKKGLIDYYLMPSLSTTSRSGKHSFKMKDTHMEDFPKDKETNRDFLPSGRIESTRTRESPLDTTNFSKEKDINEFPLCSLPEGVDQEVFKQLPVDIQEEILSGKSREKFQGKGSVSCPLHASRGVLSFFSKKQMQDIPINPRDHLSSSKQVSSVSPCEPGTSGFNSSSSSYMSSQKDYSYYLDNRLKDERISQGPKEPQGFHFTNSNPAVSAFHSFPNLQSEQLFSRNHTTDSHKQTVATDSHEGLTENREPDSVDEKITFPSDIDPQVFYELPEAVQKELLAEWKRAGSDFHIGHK
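Fluorescent replication assay read twice, at 0 min and 10 min after adding 50 nM (final) substrate. Enzyme (10 nM) and compounds were first incubated 15 min at room temperature; enzyme-free buffer wells were negative controls.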
TDP1 inh: TDP1 (human) enzyme inhibition. Potency, µM (highest dose often 130 µM), actives largely listed as inhibitors. recombinant TDP1, AlphaScreen DNA substrate cleavage. 350,000 tested, 0.28% active. Q9NUW8. AID 485290; note: nearly all actives have a fitted effect of over 40% in size
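Recombinant human Tdp1 (E. coli-expressed, 1 nM final) preincubated with compounds 15 min at room temperature, then 5'-biotin/3'-phosphotyrosine-FITC DNA substrate (15 nM final) added for 5 min. AlphaScreen beads (10 ug/ml final) added 10 min; cleavage lowers signal.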
Pol kappa inh-1: inhibitors of human DNA polymerase kappa. Potency, µM (top dose mostly 107 µM), most hits filed as inhibitors. 400,000 tested, 0.53% active. purified Pol kappa, fluorescent DNA synthesis assay, 10 min
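Enzyme at 10 nM met test compounds for 15 min at room temperature. Substrate addition (50 nM final) began the reaction, which was monitored by fluorescence at 0 and 10 min.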
Pol eta inh-1: DNA polymerase eta (human) inhibition. recombinant Pol eta, fluorescent DNA replication assay. 390,000 tested, 1.2% active. Q9Y253. Potency, µM (highest dose often 114 µM), hits mostly inhibitors. AID 588591
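Pol eta at 10 nM preincubated with compounds 15 min at room temperature; reaction started with fluorescent substrate (50 nM final) and read kinetically at 0 and 10 min.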
PGK validate: blocks T. brucei phosphoglycerate kinase | 500 tested, 79% active | shares compounds with Pol kappa inh-1 | AID 686980 | TbPGK coupled GAPDH assay, Kinase-Glo luminescence | Potency, µM (highest dose often 57.5 µM), usual class: inhibitors; note: nearly all actives have a fitted effect of over 65% in size
POLI cherry-pick: Human Pol iota inhibitor confirmatory assay; shares compounds with Pol kappa inh-1; Pol iota primer extension, TAMRA/BHQ fluorescence; Potency, µM, hits mostly inhibitors; 1,500 tested, 77% active; AID 720496
GALK inh confirm: galactokinase (human) inhibition, confirmation | shares compounds with Pol eta inh-1 | purified GALK, Kinase-Glo ATP depletion luminescence | Potency, µM (titrated, usually from 115 µM), hits mostly inhibitors | 150 tested, 70% active | AID 2015
GALK redox cs: generates H2O2 by redox cycling, flagging GALK artifacts. shares compounds with Pol eta inh-1. Potency, µM (highest dose often 115 µM), actives largely listed as inhibitors. 150 tested, 40% active. Phenol red-HRP H2O2 redox cycling, absorbance 600 nm
HEK293 viability: HEK-293 cytotoxicity, GALK inhibitor secondary. shares compounds with Pol eta inh-1. HEK-293 viability, ATP luminescence (CellTiter-Glo), 24/48 h. Potency, µM (titrated, usually from 46.1 µM), hits mostly inhibitors. 170 tested, 10% active. AID 2547
Pol kappa inh-2: Pol kappa (human) inhibition, cherry-pick confirmation; 920 tested, 76% active; purified Pol-kappa, fluorescent strand-displacement substrate; Potency, µM, most hits filed as inhibitors; AID 720501; shares compounds with Pol eta inh-1
Pol eta inh-2: Pol eta (human) inhibition, cherry-pick confirmation. shares compounds with Pol eta inh-1. Pol eta primer extension, TAMRA/BHQ fluorescence, 10 min. Potency, µM, most hits filed as inhibitors. 2,600 tested, 64% active. AID 720502
Large screens that a line does not name were inactive (follow-up assays come after a bar, where shown). In the library only some 2.4% were active in any assay of this set; here they are far more common. Calls come from the whole dose curve; as a rule, active = well fitted curve in the direction sought with a large enough effect; inconclusive = small, poorly fitted or top-dose-only effect, or another doubt; inactive = no such curve, though single readings can be large; an effect the other way counts as inactive or inconclusive.

CN(C)CCCNC(=O)c1ccc(-c2cc(O)c3ncccc3c2)cc1	none (no result: POLB inh) | POLI cherry-pick 47 | Pol eta inh-2 inconclusive
Cc1ccc2nc3[nH]c(=O)[nH]c(=O)c3c(N)c2c1	none (no result: POLB inh, TDP1 inh) | POLI cherry-pick inconclusive
O=C(NCc1ccccc1C(F)(F)F)c1cccc2c1C(=O)c1ccc(N3CCC(N4CCCCC4)CC3)cc1S2(=O)=O	Pol eta inh-1 inconclusive (no result: POLB inh, POLI inh, TDP1 inh, Pol kappa inh-1) | POLI cherry-pick inconclusive | Pol eta inh-2 60
COc1ccccc1C(=O)O/N=C(\N)c1ccccn1	none
COc1ccc(OC)c(/C=N/c2oc(-c3ccco3)c(-c3ccco3)c2C#N)c1	POLB inh 45µM, POLI inh inconclusive, Pol kappa inh-1 79µM, Pol eta inh-1 79µM | POLI cherry-pick 38 | Pol eta inh-2 48
CCOc1cc(/C=C2\C(=N)N3N=C(C)SC3=NC2=O)ccc1OCCOc1cccc(OC)c1	none (no result: TDP1 inh)
COc1ccccc1CCC(=O)Nc1ccc(S(=O)(=O)Nc2cc(C)nc(C)n2)cc1	none (no result: POLB inh)
CCn1nc(-c2ccccc2C)nc2c(=O)n(C)c(=O)nc1-2	none (no result: POLB inh, Pol eta inh-1) | POLI cherry-pick 1.19 | Pol eta inh-2 3.79
COc1cc(-c2ccc(Nc3ccccc3C(=O)O)c(OC)c2)ccc1Nc1ccccc1C(=O)O	POLB inh inconclusive, POLI inh 7.94µM, Pol kappa inh-1 31.6µM, Pol eta inh-1 10µM (no result: TDP1 inh) | POLI cherry-pick 67 | Pol kappa inh-2 18.9 | Pol eta inh-2 30.1
COc1ccc(S(=O)(=O)Nc2cc(Sc3ncn[nH]3)c(O)c3ccccc23)cc1	POLB inh 22µM, POLI inh 5µM, Pol kappa inh-1 inconclusive (no result: Pol eta inh-1) | POLI cherry-pick 42 | Pol eta inh-2 inconclusive
CCCCCn1c(=O)[nH]c2cc(C(=O)N3CCN(c4cccc(C)c4)C(C)C3)ccc2c1=O (stereo not drawn)	none
O=C(O)CSc1cc(NS(=O)(=O)c2ccc(Cl)cc2)c2ccccc2c1O	POLB inh 79µM, POLI inh 3.2µM, Pol eta inh-1 20µM (no result: TDP1 inh) | POLI cherry-pick 84 | Pol kappa inh-2 67 | Pol eta inh-2 76
COc1cc(NS(=O)(=O)c2ccc(NC(=S)NC(=O)/C=C/c3ccc(OC)c(OC)c3)cc2)ncn1	POLI inh inconclusive, Pol eta inh-1 32µM (no result: TDP1 inh) | PGK validate 29µM | POLI cherry-pick 38 | Pol kappa inh-2 27
O=C(c1ccc2c(c1)N(Cc1ccccc1)C(=O)c1ccccc1S2(=O)=O)N1CCc2ccccc21	none (no result: Pol eta inh-1)
CCc1cccc(CC)c1NC(=O)CCS(=O)(=O)c1ccc(Br)cc1	none
CCc1nnc(NC(=O)C(=O)c2cc(C)n(-c3ccccc3)c2C)s1	Pol eta inh-1 50.1µM | POLI cherry-pick inconclusive | Pol kappa inh-2 13.4 | Pol eta inh-2 84.9
O=C(O)c1ccc(/C=N/NC(=O)c2ccc(CN3c4cccc5cccc(c45)S3(=O)=O)cc2)cc1	POLB inh inconclusive, POLI inh 25µM, Pol kappa inh-1 inconclusive, Pol eta inh-1 22µM (no result: TDP1 inh) | POLI cherry-pick inconclusive | Pol eta inh-2 60
CCN(C(=O)c1ccc2c(c1)N(Cc1cccc(Cl)c1)C(=O)c1ccccc1S2=O)c1ccccc1 (stereo not drawn)	none
CCc1ccc(S(=O)(=O)/N=C2\C=C(Nc3cccc(C(=O)O)c3)C(=O)c3ccccc32)cc1	POLB inh inconclusive, POLI inh 1.1µM, Pol eta inh-1 22µM (no result: TDP1 inh) | POLI cherry-pick 75 | Pol eta inh-2 60
Cc1ccc(NS(=O)(=O)c2cc3c(cc2N2CCCCC2)NC(=O)CC3)cc1C	none (no result: POLB inh, POLI inh, Pol kappa inh-1, Pol eta inh-1)
Cc1ccccc1OCC(=O)OCC(=O)NCc1ccco1	none (no result: POLB inh)
Nc1c(C(=O)O)cnc2c(-c3ccc(Cl)cc3)cnn12	none | PGK validate inconclusive
CC(=O)OCC1=C(C(=O)O)N2C(=O)C(NC(=O)C(C)Cn3nc(C)c(Cl)c3C)C2SC1 (stereo not drawn)	POLB inh inconclusive, POLI inh inconclusive, Pol kappa inh-1 inconclusive, Pol eta inh-1 22µM | PGK validate 16µM | Pol eta inh-2 48
O=C(Nc1ccc(-c2nc3ccccc3[nH]2)cc1)c1ccc(C(F)(F)F)cc1	none (no result: POLB inh, POLI inh, TDP1 inh, Pol kappa inh-1, Pol eta inh-1) | POLI cherry-pick inconclusive
COc1ccc2c(c1)c(=O)oc1cc(OCC(=O)NC3CCCCC3)ccc12	POLB inh 22µM, POLI inh 25µM, Pol kappa inh-1 inconclusive, Pol eta inh-1 79µM (no result: TDP1 inh) | POLI cherry-pick inconclusive | Pol kappa inh-2 inconclusive | Pol eta inh-2 67
CC(C)(O)c1ccccc1CC[C@@H](SCC1(CC(=O)O)CC1)c1cccc(/C=C/c2ccc3ccc(Cl)cc3n2)c1	POLI inh 45µM, Pol eta inh-1 inconclusive (no result: POLB inh, TDP1 inh) | POLI cherry-pick inconclusive | Pol kappa inh-2 84
O=C1C2C3C=CC(C2C(=O)N1c1nccs1)C1C(=O)N(c2nccs2)C(=O)C31 (stereo not drawn)	none (no result: TDP1 inh)
CC(C)c1ccc(NC(=O)CCS(=O)(=O)c2ccc(Br)s2)cc1	none
Cc1cccc2sc(NC(=O)C3CCN(S(=O)(=O)c4cc([N+](=O)[O-])ccc4Cl)CC3)nc12	POLB inh inconclusive, POLI inh 25µM, Pol kappa inh-1 79µM, Pol eta inh-1 11µM | POLI cherry-pick inconclusive | Pol eta inh-2 76
